Data published in PubChem BioAssay.
A number with no mark means an inactive call. Entries that show only a call come without a potency. For some assays here: Potency and affinity values are given separately. Calls of active or inactive are those of the source. Unless noted, how the calls were made is not given here.

Tests used:
[1] = antimalarial activity against Dd2 strain (AID 2302;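 active means growth inhibition above 50% at the single 2 µM test dose, taken to imply half-maximal potency below 2 µM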); conditions: P. falciparum Dd2 in RBCs, LDH growth readout, 72 h; at 2 µM; hits give high values
[2] = human hepatoma cell viability loss – ATP luminescence, cytotoxicity control for P. falciparum antimalarial project, primary screen (AID 2303;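 active means inhibition above 50%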); conditions: HepG2 viability, 24-48 h, at 10 µM, hits give high values
[3] = molecular target: L-lactate dehydrogenase (Plasmodium falciparum (isolate CDC / Honduras)) (UniProt Q27743); assay: PfLDH activity inhibition – cell lysate, 3D7 strain, counter-screen for P. falciparum growth inhibition project (AID 2304); conditions: P. falciparum 3D7 crude extract, LDH APAD/NBT absorbance; at 2 µM; hits give high values
Chain of L-lactate dehydrogenase (Plasmodium falciparum (isolate CDC / Honduras)) (Q27743 whole entry, looked up): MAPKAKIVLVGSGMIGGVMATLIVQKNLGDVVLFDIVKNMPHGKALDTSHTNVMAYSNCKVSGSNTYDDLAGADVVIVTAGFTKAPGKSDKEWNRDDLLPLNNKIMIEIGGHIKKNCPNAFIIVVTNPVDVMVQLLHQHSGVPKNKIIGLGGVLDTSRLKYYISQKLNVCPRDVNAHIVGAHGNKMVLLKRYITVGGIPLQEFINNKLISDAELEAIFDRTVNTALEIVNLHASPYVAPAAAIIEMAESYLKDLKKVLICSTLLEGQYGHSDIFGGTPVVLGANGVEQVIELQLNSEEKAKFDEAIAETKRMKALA

[4] = inhibition of 3D7 malaria parasite growth – strain 3D7 (AID 2306); conditions: P. falciparum 3D7 erythrocytic growth, LDH absorbance, 72 h; at 2 µM; hits give high values
[5] = molecular target: Calcium-dependent protein kinase 1 (Plasmodium falciparum (isolate 3D7)) (UniProt P62344); assay: PfCDPK1 kinase inhibitors, biochemical, TCAMS library (AID 1159585; cut-off not given, nearly all actives have IC50 up to about 0.98 µM;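 further: inhibitors leave more ATP so luminescence rises with inhibition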); conditions: recombinant PfCDPK1, Kinase-Glo ATP depletion luminescence
Chain of Calcium-dependent protein kinase 1 (Plasmodium falciparum (isolate 3D7)) (P62344 whole entry, looked up): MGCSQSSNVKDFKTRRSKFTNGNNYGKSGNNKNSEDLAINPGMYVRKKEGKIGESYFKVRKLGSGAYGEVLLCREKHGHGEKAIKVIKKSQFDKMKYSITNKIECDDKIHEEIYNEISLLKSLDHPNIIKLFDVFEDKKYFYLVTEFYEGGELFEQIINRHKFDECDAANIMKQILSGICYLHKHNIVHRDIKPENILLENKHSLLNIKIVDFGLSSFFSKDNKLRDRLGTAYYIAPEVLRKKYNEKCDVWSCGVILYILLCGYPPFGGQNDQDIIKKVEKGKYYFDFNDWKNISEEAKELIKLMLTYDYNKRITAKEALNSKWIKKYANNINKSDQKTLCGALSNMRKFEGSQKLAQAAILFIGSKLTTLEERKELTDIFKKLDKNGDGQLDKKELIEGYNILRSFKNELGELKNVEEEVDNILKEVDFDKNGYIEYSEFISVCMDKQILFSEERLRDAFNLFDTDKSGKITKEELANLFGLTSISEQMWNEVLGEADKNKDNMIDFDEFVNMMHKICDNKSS

[6] = molecular target: Plasmodium falciparum protein kinase 6 (PK6, PF3D7_1337100) (UniProt Q8IDW1); assay: PfPK6 kinase inhibitors, biochemical, TCAMS library (AID 1159586); conditions: recombinant PfPK6, Kinase-Glo ATP depletion luminescence
Chain of Plasmodium falciparum protein kinase 6 (PK6, PF3D7_1337100) (Q8IDW1 1-305): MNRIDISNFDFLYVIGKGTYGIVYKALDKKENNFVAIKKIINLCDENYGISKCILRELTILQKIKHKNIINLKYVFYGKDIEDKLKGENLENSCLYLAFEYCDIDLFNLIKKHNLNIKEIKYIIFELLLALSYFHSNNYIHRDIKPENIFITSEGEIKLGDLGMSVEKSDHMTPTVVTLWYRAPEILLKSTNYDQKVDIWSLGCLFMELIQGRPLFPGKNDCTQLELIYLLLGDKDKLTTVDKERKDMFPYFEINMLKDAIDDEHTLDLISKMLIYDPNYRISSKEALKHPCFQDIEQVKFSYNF

[7] = molecular target: Protein kinase 7 (PK7), Plasmodium falciparum 3D7 (PF3D7_0213400) (UniProt Q7YTF7); assay: inhibition of Plasmodium PK7 catalytic activity – biochemical, TCAMS antimalarial set, Kinase-Glo luminescence (AID 1159587); conditions: recombinant PfPK7, Kinase-Glo ATP depletion luminescence
Chain of Protein kinase 7 (PK7), Plasmodium falciparum 3D7 (PF3D7_0213400) (Q7YTF7 1-343): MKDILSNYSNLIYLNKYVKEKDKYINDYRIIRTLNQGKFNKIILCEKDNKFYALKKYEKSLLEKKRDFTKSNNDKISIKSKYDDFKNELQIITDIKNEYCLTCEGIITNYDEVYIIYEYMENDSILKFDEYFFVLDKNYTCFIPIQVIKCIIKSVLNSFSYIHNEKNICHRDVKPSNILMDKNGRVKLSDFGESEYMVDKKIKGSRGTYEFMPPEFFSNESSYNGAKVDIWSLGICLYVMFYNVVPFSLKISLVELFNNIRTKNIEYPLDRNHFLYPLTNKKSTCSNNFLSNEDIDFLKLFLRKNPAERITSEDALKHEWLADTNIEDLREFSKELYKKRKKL

[8] = molecular target: Calcium-dependent protein kinase 4 (Plasmodium falciparum (isolate 3D7)) (UniProt Q8IBS5); assay: PfCDPK4 kinase inhibitors, biochemical, TCAMS library (AID 1159588; cut-off not given, nearly all actives have IC50 up to about 0.91 µM); conditions: recombinant PfCDPK4, Kinase-Glo ATP depletion luminescence
Chain of Calcium-dependent protein kinase 4 (Plasmodium falciparum (isolate 3D7)) (Q8IBS5 whole entry, looked up): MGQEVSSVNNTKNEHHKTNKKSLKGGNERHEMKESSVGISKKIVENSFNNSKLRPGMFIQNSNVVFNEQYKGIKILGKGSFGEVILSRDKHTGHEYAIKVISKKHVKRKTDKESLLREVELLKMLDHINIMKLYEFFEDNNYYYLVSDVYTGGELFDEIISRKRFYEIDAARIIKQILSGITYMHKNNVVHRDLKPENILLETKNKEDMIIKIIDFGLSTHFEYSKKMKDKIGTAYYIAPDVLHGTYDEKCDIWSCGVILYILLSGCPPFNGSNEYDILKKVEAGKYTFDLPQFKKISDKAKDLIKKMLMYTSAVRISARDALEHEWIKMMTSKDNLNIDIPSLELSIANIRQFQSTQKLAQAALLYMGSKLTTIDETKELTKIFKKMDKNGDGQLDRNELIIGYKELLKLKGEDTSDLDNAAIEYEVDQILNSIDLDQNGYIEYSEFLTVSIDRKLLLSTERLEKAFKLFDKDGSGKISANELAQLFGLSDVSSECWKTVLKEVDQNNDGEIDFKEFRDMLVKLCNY

Compound | growth inhibition [1] | inhibition [2] | inhibition [3] [%] | growth inhibition [4] | outcome [5] | outcome [6] | outcome [7] | outcome [8]
CCC(C)NS(=O)(=O)c1ccc2nc(Nc3ccc(C)cc3)n(C3CCCCC3)c2c1 (stereo not given) | 97% (active) | -9% | -4 | 97% (active) | inactive | inactive | inactive | inactive
Cc1nc(-c2ccc(-c3ccc(NC(=O)c4coc5ccc(N6C[C@@H](C)N(C)[C@@H](C)C6)cc45)cc3)c(C)c2)no1 | 46% | 21% | 1 | 96% (active) | inactive | inactive | inactive | inactive
O=C(c1cc2nc3c(c(C(F)(F)F)n2n1)CCc1ccccc1-3)N1CCN2CCCC2C1 (stereo not given) | 3% | -8% | 0 | 94% (active) | inactive | inactive | inactive | inactive
CC(C)(C)c1ccc(CNC(=O)c2cc(CNC3CCNC3)ccc2O)cc1 (stereo not given) | 1% | 0% | -6 | 94% (active) | inactive | inactive | inactive | inactive
Cc1cccc2[nH]c(-c3cccc(-c4cccc(NC(=O)c5csnn5)c4)c3)nc12 | 49% | 10% | 1 | 98% (active) | inactive | inactive | inactive | inactive
CCOC(=O)c1[nH]c2cc(Cl)cc(Cl)c2c1/C=C/C(=O)Nc1ccc(-c2cnc(NC(C)=O)[nH]2)cc1 | 65% (active) | 45% | -3 | 100% (active) | inactive | inactive | inactive | inactive
Cc1cc(-c2ccc(CNCCc3cccs3)cc2)ccc1S(=O)(=O)NCc1ccccc1 | -2% | 28% | 3 | 94% (active) | inactive | inactive | inactive | inactive
CC(C)C[C@H](NC(=O)c1cc2ccccc2s1)C(=O)N[C@H]1CCN(Cc2ccc(OC[C@@H]3CCCN3C)c(Cl)c2)C1 | 81% (active) | 83% (active) | -4 | 101% (active) | inactive | inactive | inactive | inactive
Cc1ccccc1C1CCN(C2CCC(NC(=O)/C=C/c3cccc(C(F)(F)F)c3)CC2)CC1 (stereo not given) | 54% (active) | 96% (active) | -4 | 100% (active) | inactive | inactive | inactive | inactive
O=C(/C=C/c1ccc(C(F)(F)F)cc1)NCCCCCN1CCCN(C(=O)Nc2ccc(F)c(Cl)c2)CC1 | 33% | 33% | 0 | 101% (active) | inactive | inactive | inactive | inactive
O=[N+]([O-])c1ccc(C2=NN(S(=O)(=O)c3c(Cl)cc(Cl)cc3Cl)CCCC2)cc1 | 98% (active) | 5% | 0 | 99% (active) | inactive | inactive | inactive | inactive
CCCCCCCC1=NN2C(=N)C(=Cc3cc(Br)c(OCc4ccc(F)cc4)c(OCC)c3)C(=O)N=C2S1 | -6% | 4% | 0 | 95% (active) | inactive | inactive | inactive | inactive
CCCCN1CCCN(Cc2cccc(NC(=O)c3ccc(-c4ccccc4)cc3)c2)CC1 | 8% | 19% | 5 | 92% (active) | inactive | inactive | inactive | inactive
Nc1cccc(CNCc2ccc(-c3ccc(-c4nc5ccccc5[nH]4)s3)cc2)c1 | 93% (active) | 12% | 4 | 100% (active) | inactive | inactive | inactive | inactive
CN(C)c1ccc(CN2CCCCC(NC(=O)c3cc(-c4ccccc4Cl)cs3)C2)cc1 (stereo not given) | 14% | 10% | -3 | 91% (active) | inactive | inactive | inactive | inactive
Cc1ccc(CCOCCCCCNCC(O)c2cc(Cl)c(N)c(Cl)c2)cc1 (stereo not given) | 98% (active) | 10% | -1 | 99% (active) | inactive | inactive | inactive | inactive
O=C(NCCN1CCCC1)c1cccc(-c2ccc(-c3nc4ccccc4[nH]3)cc2)c1 | 36% | 20% | 0 | 100% (active) | inactive | inactive | inactive | inactive
O=C(CCc1ccccc1)NC(c1ccc(Cl)cc1)c1ccc2cccnc2c1O (stereo not given) | 49% | 59% (active) | 2 | 95% (active) | inactive | inactive | inactive | inactive
COc1ccc2nccc([C@@H](O)CN3CCC(NCc4cc5cc(C)ccc5s4)CC3)c2c1 | 74% (active) | 13% | 3 | 92% (active) | inactive | inactive | inactive | inactive
CCn1ccc2c(N3CCCC3=O)cc(C(=O)N[C@@H](Cc3ccccc3)[C@H](O)CNC3CCCCC3)cc21 | 98% (active) | 12% | 2 | 99% (active) | inactive | inactive | inactive | inactive

Compound | growth inhibition [1] | inhibition [2] | inhibition [3] [%] | growth inhibition [4] | outcome [5] | outcome [6] | outcome [7] | outcome [8]
COc1ccc2nccc([C@@H](O)CN3CCC(NCc4ccc5c(c4)N(C)C(=O)CO5)CC3)c2c1 | 95% (active) | -3% | 6 | 101% (active) | inactive | inactive | inactive | inactive
CCOC(=O)N1NC(=O)N(c2ccccc2)C1(c1ccccc1)c1ccccc1 | 82% (active) | 5% | 6 | 96% (active) | inactive | inactive | inactive | inactive
Cc1ncccc1-c1cccc2c(NC(=O)Nc3ccc4nccc(N5CCN(C)CC5)c4c3)cccc12 | 96% (active) | 19% | -6 | 101% (active) | inactive | inactive | inactive | inactive
O=C(Nc1cccc(OC2CCN(Cc3ccccc3)CC2)c1)c1ccc([N+](=O)[O-])cc1 | 2% | 6% | 3 | 100% (active) | inactive | inactive | inactive | inactive
O=C(Nc1ccc(Cn2ncc(N3CCCNCC3)c(Cl)c2=O)cc1)Nc1cccc(C(F)(F)F)c1 | 30% | 20% | 0 | 101% (active) | inactive | inactive | inactive | inactive
Oc1cc(Nc2ccnc3cc(I)ccc23)ccc1F | 99% (active) | -6% | 0 | 99% (active) | inactive | inactive | inactive | inactive
Nc1nc(N)c2cc(S(=O)(=O)c3ccc4ccccc4c3)ccc2n1 | 51% (active) | 14% | 3 | 95% (active) | inactive | inactive | inactive | inactive
CC(C)(C)C(C)(C)Cc1ccc(O)c(CN2CCN(c3ccccc3)CC2)c1 | 98% (active) | 6% | 0 | 99% (active) | inactive | inactive | inactive | inactive
Nc1ccc(-c2ccc3ccnc(N)c3c2)cc1 | 68% (active) | 38% | -1 | 102% (active) | inactive | inactive | inactive | inactive
Nn1c(=O)oc2ccc(Cl)cc2c1=O | 96% (active) | 4% | -5 | 97% (active) | inactive | inactive | inactive | inactive
CNc1ccc(CNCc2cccc(-c3ccc(-c4nc5c(C)cccc5[nH]4)cc3)c2)cc1 | 83% (active) | 26% | -4 | 102% (active) | inactive | inactive | inactive | inactive
CCN(CC)CCCN(Cc1ccc(-c2ccc(C(F)(F)F)cc2)cc1)C(=O)Cn1c(SCc2cccc(F)c2F)cc(=O)c2ccccc21 | 82% (active) | 45% | 7 | 87% (active) | inactive | inactive | inactive | inactive
OCCNc1nc(Nc2ccc(Cl)cc2)nc2ccccc12 | 99% (active) | 30% | -1 | 102% (active) | inactive | inactive | inactive | inactive
COc1cc(NC(=O)/C=C/c2ccccc2Cl)cc(OCCN2CCC(O)(c3ccccc3)CC2)c1 | 46% | 48% | -1 | 102% (active) | inactive | inactive | inactive | inactive
O=C(Nc1ccc(OC2CCN(Cc3ccccc3)C2)c(Cl)c1)c1ccc(F)cc1 (stereo not given) | 87% (active) | 7% | 7 | 90% (active) | inactive | inactive | inactive | inactive
COc1cccc(-c2ccc(O)c(CNCCc3cccc(F)c3)c2)n1 | 67% (active) | -14% | 0 | 96% (active) | inactive | inactive | inactive | inactive
c1cc(-c2ccc(CN3CCN(c4ccncc4)CC3)cc2)cc(-c2nc3ccccc3[nH]2)c1 | 100% (active) | 61% (active) | -2 | 101% (active) | inactive | inactive | inactive | inactive
COc1ccc(Cc2c(C)nc3nc(N)nc(N)c3c2C)cc1OC | -4% | 66% (active) | -1 | 93% (active) | inactive | inactive | inactive | inactive
CC(=O)N(C)c1cccc(CNc2cc(C)nc(Nc3ccc(C)cc3)n2)c1 | 21% | 8% | -9 | 97% (active) | inactive | inactive | inactive | inactive
CCNc1cc(C(=O)N[C@@H](Cc2ccccc2)[C@H](O)CNC23CCC(CC2)C3)cc(N2CCCCS2(=O)=O)c1 | 99% (active) | 22% | -2 | 97% (active) | inactive | inactive | inactive | inactive
